hDAT+cocaine: changed hDAT dopamine uptake under cocaine IC80, either direction, primary screen, cocaine antagonist project, cell-based, LLC-PK1 hDAT, [14C]-dopamine uptake, MLSMR; LLC-PK1 hDAT cells, [14C]-dopamine uptake with cocaine IC80; actives deviate in either direction; B-score at 10 µM; 110,000 compounds, 1.3% hits; AID 449768, 2010;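 active means Z score or B-score, a plate-position-corrected score, falls beyond the plate's 99.7% confidence bounds, in either direction; inactive means both scores lie inside the 99.7% bounds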
Target sequence (Q01959 whole entry, looked up): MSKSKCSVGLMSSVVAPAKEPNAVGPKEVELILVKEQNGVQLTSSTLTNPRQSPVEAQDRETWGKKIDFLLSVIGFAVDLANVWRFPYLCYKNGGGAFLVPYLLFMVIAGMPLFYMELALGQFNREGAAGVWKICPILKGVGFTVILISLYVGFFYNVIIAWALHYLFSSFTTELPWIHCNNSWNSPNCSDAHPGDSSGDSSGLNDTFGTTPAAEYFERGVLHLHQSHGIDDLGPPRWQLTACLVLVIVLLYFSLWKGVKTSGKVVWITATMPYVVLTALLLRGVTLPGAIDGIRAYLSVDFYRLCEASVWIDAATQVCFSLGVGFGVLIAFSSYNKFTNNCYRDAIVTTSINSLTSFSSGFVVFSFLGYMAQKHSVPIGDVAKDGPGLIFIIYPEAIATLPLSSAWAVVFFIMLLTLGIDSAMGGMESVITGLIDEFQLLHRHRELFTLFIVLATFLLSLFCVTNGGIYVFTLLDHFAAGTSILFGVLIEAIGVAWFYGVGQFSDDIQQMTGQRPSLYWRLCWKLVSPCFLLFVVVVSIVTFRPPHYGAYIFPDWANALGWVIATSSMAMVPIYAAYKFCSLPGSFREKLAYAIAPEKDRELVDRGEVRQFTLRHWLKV
PostGolgi yeast: phenotypic screen on post-Golgi transport, primary screen. post-Golgi transport phenotypic cell assay. inhibition, % at 10 µM. 98,000 compounds, 0.9% hits;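 further: yeast cells grown in 1536-well plates; yeast grown about 18 h at 30C before absorbance read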
D1 mod: D1 CRE-luciferase signal change, two-sided – cell-based, HEK293 D1, dopamine EC30, D1 allosteric modulator project, primary screen | B-score at 10 µM | dopamine EC30 potentiation; actives deviate in either direction | D(1A) dopamine receptor (Homo sapiens), P21728 | 58,000 compounds, 5.9% hits;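 active means luminescence count or its row- and column-corrected plate score outside the 99.7% band of the plate's sample wells, on either side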
PLAP activator: PLAP enzyme activators, biochemical, luminescence, HTS. Alkaline phosphatase, placental type (Homo sapiens), P05187. purified PLAP enzyme, luminescent substrate read-out; hits give high values. activation fold at 20 µM. 96,000 compounds, 1.2% hits. AID 696, 2007; in the data active means activation fold above about 2
PostGolgi ctrl: growth inhibition of yeast control strain, primary screen, counter-screen for post-Golgi transport modulator project; efflux-deficient yeast background strain, growth absorbance A615, 16 h; inhibition, % at 10 µM; 98,000 compounds, 5% hits; AID 738, 2007
Cav3 T inh: Cav3.2 calcium influx blockers – cell-based, Fluo-4 calcium fluorescence, FDSS, MLSMR library, primary screen; Voltage-dependent T-type calcium channel subunit alpha-1H (Homo sapiens), O95180; Cav3.2-expressing cells; hits give low values; B-score at 10 µM; 100,000 compounds, 4% hits; AID 449739, 2010;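 active means single-dose well whose peak fluorescence ratio is a statistical outlier from its plate by either plate-standardised score or position-corrected B-score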
Hits are given with their value; n = inactive; x = no result given. A selection: hits, their analogues and other compounds. The true share with any hit is near 12%. Unless noted, no stated cut-off is given here; in the data, active means inhibition above about 30%; inactive means the rest.

SMILES	hDAT+cocaine	PostGolgi yeast	D1 mod	PLAP activator	PostGolgi ctrl	Cav3 T inh
O=C(NCc1cccnc1)[C@@H]1CC=C[C@@H]2CCN(Cc3ccccc3)C(=O)[C@@H]21	n	x	x	x	x	n
O=C(C#Cc1ccccc1)c1ccc([N+](=O)[O-])cc1	n	n	x	n	35.6	n
Cc1c(Cl)cccc1N1C(=O)CC(N(O)c2ccccc2)C1=O (stereo not drawn)	n	n	n	n	n	n
Cc1ccccc1NCC(=O)N/N=C/C(Br)=C/c1ccccc1	n	n	x	n	n	n
Nc1ccc(CCc2nc3ccccc3o2)cc1	n	n	-3.61	n	n	n
COCCn1c(SCc2nc(N)nc(Nc3ccccc3C)n2)nc2ccccc2c1=O	n	n	x	n	n	n
Cc1occc1C(=O)n1nnc2ccccc21	n	n	n	n	32	n
Cc1ccc(-c2noc(CSc3nnc(Cc4cccs4)n3-c3ccccc3)n2)cc1	n	n	x	n	n	-7.6
CC(=O)OC1=C(C#N)Cn2ccc3cccc1c32	n	n	n	n	n	x
CC(=O)Nc1ccc(NC(=O)Cn2cnc3c(cnn3C(C)(C)C)c2=O)cc1	n	n	n	n	n	n
CCN(CC)S(=O)(=O)c1ccc(C(=O)OCn2nnc3ccccc3c2=O)cc1	n	89	n	n	78	n
Clc1ccc(/C=N/NC(=Nc2ccccc2)c2ccccn2)c(Cl)c1	x	n	x	n	37	x
Cc1ccc(NC(=O)c2ccccc2)s1	n	n	-5.2	n	n	n
Cc1ccccc1NC(=S)NNC(=O)c1ccoc1C	n	n	x	2.1	n	n
CCOC(=O)c1c(C2COc3ccccc3O2)csc1NC(=O)c1ccco1 (stereo not drawn)	n	n	n	n	n	n
CC1CCCC(NC(=O)c2ccc3c(=O)n(CC4CCCO4)c(=O)[nH]c3c2)C1C (stereo not drawn)	n	n	n	n	n	n
COc1ccc(-c2nc(C#N)c(NCCc3ccccc3)o2)cc1	n	n	n	x	n	n
N#Cc1cc2c(nc1SCC(=O)Nc1sc3c(c1C#N)CCC3)CCC2	n	n	x	n	n	n
CC1CCN(S(=O)(=O)c2ccc3ncn(CC(=O)N(C)Cc4ccccc4)c(=O)c3c2)CC1	n	n	n	n	n	-4.6
Cc1cccc(NC(=O)C2(C)CC3c4ccccc4C2c2ccccc23)c1 (stereo not drawn)	n	n	x	n	n	n
NCc1ccc(-c2nc3ccccc3o2)cc1	x	x	n	n	x	x
O=c1c2ccccc2nc2n1CCCCN2	n	n	n	n	n	n
CCSc1nc(N2CCCCC2)c2c(c1C#N)CCCC2	n	n	x	n	n	n
CC(=O)c1ccc(-n2nnnc2SCC(=O)NNC(=O)c2ccco2)cc1	n	n	x	2.2	43	n
CCCn1c(SCC(=O)N2c3ccccc3CCc3ccccc32)nc2c1c(=O)n(C)c(=O)n2C	n	n	x	n	n	n
SMILES	hDAT+cocaine	PostGolgi yeast	D1 mod	PLAP activator	PostGolgi ctrl	Cav3 T inh
COc1cc(CCN2C(=O)N[C@@H](CCc3ccccc3)C(C(C)=O)=C2C)cc(OC)c1OC	n	x	x	x	x	n
COC(=O)Nc1ccc(S(=O)(=O)Nc2ccc(O)cc2)cc1	n	n	x	x	n	n
Cc1cc(-n2[nH]c(C)c(C)c2=O)nc(-c2ccccc2O)n1	n	x	n	2.5	x	n
COc1cccc(-c2nc(NC(C)C)c3ccccc3n2)c1O	n	n	x	n	75.3	x
CC1(C)CC(=O)c2cc(C(=O)Nn3cnnc3)c(=O)n(-c3ccccc3)c2C1	n	n	n	n	n	n
CCCc1nnc(N2C(=O)c3cccc4cccc(c34)C2=O)s1	n	n	x	n	n	n
CN(C)C(CNC(=O)CN1C(=O)NC2(CCc3ccccc32)C1=O)c1ccco1 (stereo not drawn)	n	n	n	n	n	n
O=C(CSc1ccc2nnc(-c3ccccn3)n2n1)NCc1ccco1	n	n	n	x	n	n
O=C(/C=C/c1ccccc1)NC(NC(=S)Nc1ccc(Cl)cc1)C(Cl)(Cl)Cl (stereo not drawn)	-2.76	n	x	n	n	-7.43
CCCCn1nc(NC(=O)c2cccs2)c2cc3ccccc3nc21	n	n	x	n	n	-4
CCC(=O)Nc1ccc(S(=O)(=O)N2CCc3ccccc3C2)cc1	n	n	n	n	n	-4.5
O=c1c2c(nc3n1CCCCC3)sc1c(O)c(Br)ccc12	n	n	x	n	53.8	n
CCOC(=O)c1cccc(NC(=O)c2cc3sccc3n2C)c1	n	n	n	n	n	n
Cc1cc(C)cc(OCC(=O)NNC(=O)CCC(=O)NCc2ccccc2)c1	n	x	x	x	x	n
CC(C)NC(=O)CSc1nnc(C2CC2)n1-c1ccccc1	n	n	x	n	n	n
Cc1ccc(CNC(=O)C2CC(=O)N(c3ccc(OCC(=O)N4CCCC4)cc3)C2)cc1 (stereo not drawn)	n	x	x	x	x	n
O=C(NC1CC2CCC1C2)C1COc2ccccc2O1 (stereo not drawn)	n	n	n	n	31	n
CC(C)=CCC(C)(C)CNC(=O)NC1CCCCC1	n	n	x	x	n	n
Cc1ccc(N2CCN(C(=O)c3ccccc3NC(=O)C3CC=CCC3C(=O)O)CC2)cc1 (stereo not drawn)	n	n	x	n	n	n
COc1ccc(N(CC(=O)NCc2cccnc2)S(=O)(=O)c2c(C)nn(C)c2C)cc1	n	n	n	n	37	n
Cc1sc(NC(=O)c2ccco2)nc1-c1ccccc1	n	n	x	n	n	n
Cc1cc(NCCCn2ccnc2)n2nc(C)c(-c3ccccc3)c2n1	n	n	x	n	n	n
COc1cccc(-c2nc(CS(=O)CC(=O)NC3CCCC3)c(C)o2)c1 (stereo not drawn)	n	n	n	n	n	n
O=C(Nc1ccncc1)c1ccccc1F	n	n	n	n	42.4	n
O=C(CN1CCN(S(=O)(=O)c2ccccc2)CC1)Nc1ccc(Cl)c(Cl)c1	n	n	x	n	n	-3.7
O=c1c2c(nc3n1CCCCC3)-c1ccccc1CC21CCCC1	n	n	n	n	46	x
CC[C@]1(O)CC2CN(CCc3c([nH]c4ccccc34)[C@@](C(=O)OC)(c3cc4c(cc3OC)N(C)[C@H]3[C@@](O)(C(N)=O)[C@H](O)[C@]5(CC)C=CCN6CC[C@]43[C@@H]65)C2)C1 (stereo partly drawn)	n	x	x	x	x	n
O=C(COc1ccc(Cl)cc1Br)N1CCN(c2ccccc2)CC1	n	n	n	n	n	n
